Laboratory results published in PubChem BioAssay AID1159580 (chemical genetic matrix, 2015).
The campaign covered roughly 5,500 compounds. About 2,000 (36%) were called active. Another 18% or so got no clear call; they are omitted. No stated cut-off is given here; in the data, active means normalized growth mostly below about 0.91 (no sharp cut-off); inconclusive means no clear call, values can overlap the other calls; inactive means mostly above about 0.92. The list shows a part of the results.

Test: chemical genetic growth profiling, strain panel (AID 1159580);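 further: tested at 20 µM; growth read once vehicle control cultures reached saturation at 30 °C; 1 = growth at the plate median or of vehicle wells; lower values mean less growth of the strain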
Conditions: S. cerevisiae deletion strains, growth OD

Measured: normalized growth

CC(=O)O[C@H]1CC2CCC3C(CC[C@@]4(C)C3C[C@H]([N+]3(C)CCCCC3)[C@@H]4OC(C)=O)[C@@]2(C)C[C@@H]1N1CCCCC1 (stereo not given in full)
inactive: locus YAL021C, strain ccr4, active compounds read low 1.02 | locus YAL026C, strain drs2, active compounds read low 1.03 | locus YAL030W, strain snc1, active compounds read low 1.03 | locus YBL061C, strain skt5, active compounds read low 1.02 | locus YBR009C, strain hhf1, active compounds read low 1.03 | locus YBR023C, strain chs3, active compounds read low 1.02 | locus YBR171W, strain sec66, active compounds read low 1.04 | locus YBR231C, strain swc5, active compounds read low 1.03 | locus YBR279W, strain paf1, active compounds read low 1.03 | locus YCL011C, strain gbp2, active compounds read low 1.03 | locus YCL016C, strain dcc1, active compounds read low 1.02 | locus YCL061C, strain MRC1, active compounds read low 1.02 | locus YCL069W, strain vba3, active compounds read low 1.02 | locus YCR088W, strain abp1, active compounds read low 1.02 | locus YDL005C, strain med2, active compounds read low 1.03 | locus YDL040C, strain nat1, active compounds read low 1.01 | locus YDR001C, strain nth1, active compounds read low 1.02 | locus YDR069C, strain doa4, active compounds read low 1.02 | locus YDR137W, strain rgp1, active compounds read low 1.07 | locus YDR159W, strain sac3, active compounds read low 1.03 | locus YDR195W, strain ref2 1.03 | locus YDR297W, strain sur2, active compounds read low 1.02 | locus YDR334W, strain swr1, active compounds read low 1.02 | locus YDR335W, strain msn5, active compounds read low 1.02 | locus YDR392W, strain spt3, active compounds read low 0.868 | locus YEL003W, strain gim4, active compounds read low 1.02 | locus YEL037C, strain rad23, active compounds read low 1.02 | locus YEL061C, strain CIN8 (second series), active compounds read low 1.03 | locus YER015W, strain faa2, active compounds read low 1.02 | locus YER016W, strain bim1, active compounds read low 1.02 | locus YER111C, strain swi4, active compounds read low 1.01 | locus YER155C, strain BEM2 (second series), active compounds read low 1.03 | locus YFR010W, strain ubp6, active compounds read low 1.01 | locus YGL167C, strain pmr1, active compounds read low 1.04 | locus YGL173C, strain kem1, active compounds read low 1.03 | locus YGL227W, strain vid30, active compounds read low 1.02 | locus YGL240W, strain doc1, active compounds read low 1.04 | locus YGL253W, strain hxk2, active compounds read low 1.01 | locus YHR013C, strain ard1, active compounds read low 1.01 | locus YHR027C, strain rpn1, active compounds read low 1.02 | locus YHR030C, strain SLT2, active compounds read low 1.05 | locus YHR079C, strain IRE1, active compounds read low 1.03 | locus YHR142W, strain chs7, active compounds read low 1.02 | locus YJL092W, strain hpr5, active compounds read low 1.01 | locus YJL095W, strain BCK1 (second series), active compounds read low 1.02 | locus YJL095W, strain BCK1, active compounds read low 0.993 | locus YJL115W, strain asf1, active compounds read low 1.02 | locus YJL129C, strain trk1, active compounds read low 1.03 | locus YJL154C, strain vps35, active compounds read low 1.02 | locus YJL164C, strain tpk1, active compounds read low 1 | locus YJL166W, strain qcr8, active compounds read low 1.03 | locus YJL187C, strain SWE1, active compounds read low 1.03 | locus YJR066W, strain TOR1, active compounds read low 0.979 | locus YKL160W, strain elf1, active compounds read low 1.03 | locus YKR026C, strain gcn3, active compounds read low 0.998 | locus YKR091W, strain srl3, active compounds read low 1.03 | locus YLL001W, strain dnm1, active compounds read low 1.01 | locus YLL026W, active compounds read low 1.02 | locus YLL041C, strain sdh2, active compounds read low 1.02 | locus YLR027C, strain aat2, active compounds read low 1.02 | locus YLR113W, strain HOG1, active compounds read low 0.99 | locus YLR221C, strain rsa3, active compounds read low 1.01 | locus YLR258W, strain gsy2, active compounds read low 1.02 | locus YLR262C, strain YPT6 (second series), active compounds read low 1.04 | locus YLR320W, strain mms22, active compounds read low 1.02 | locus YLR342W, strain FKS1, active compounds read low 1.02 | locus YLR357W, strain rsc2, active compounds read low 1.04 | locus YLR370C, strain arc18, active compounds read low 1.02 | locus YLR384C, strain iki3, active compounds read low 1.03 | locus YML120C, strain ndi1, active compounds read low 1.02 | locus YMR058W, strain fet3, active compounds read low 1.03 | locus YMR125W, strain sto1, active compounds read low 1.05 | locus YMR129W, active compounds read low 1.02 | locus YMR205C, strain PFK2, active compounds read low 1.05 | locus YMR231W, strain pep5, active compounds read low 1.02 | locus YNL071W, strain lat1, active compounds read low 1.01 | locus YNL183C, strain NPR1, active compounds read low 0.965 | locus YNL209W, strain ssb2, active compounds read low 1.02 | locus YNL248C, strain rpa49, active compounds read low 1.01 | locus YNL322C, strain KRE1 (second series), active compounds read low 1.02 | locus YNR049C, strain mso1, active compounds read low 1.01 | locus YOR001W, strain rrp6, active compounds read low 1.02 | locus YOR070C, strain gyp1, active compounds read low 1.01 | locus YOR080W, strain dia2, active compounds read low 1.04 | locus YOR083W, strain WHI5, active compounds read low 1.02 | locus YOR106W, strain vam3, active compounds read low 1.02 | locus YOR231W, strain MKK1, active compounds read low 1.04 | locus YOR265W, strain rbl2, active compounds read low 1.02 | locus YOR270C, strain vph1, active compounds read low 1.04 | locus YOR290C, strain snf2, active compounds read low 1.03 | locus YPL051W, strain arl3, active compounds read low 1.01 | locus YPL078C, strain atp4, active compounds read low 1.02 | locus YPL106C, strain sse1, active compounds read low 1.02 | locus YPL240C, strain hsp82, active compounds read low 1.01 | locus YPL256C, strain CLN2, active compounds read low 1.04
